The results in this text go back to ChEMBL document CHEMBL3988442, “University of Dundee, Small-Polar-MMV Screening Library” (2021).

For some assays here: Potency and affinity values are given separately.

Common to all, as to design: scale not given: direction of the effect not stated beside the values
Assay [1] deals with Protein translocase subunit SecA (Escherichia coli (strain K12)) (UniProt P10408). The assay can be described thus: Assay to Identify E. coli SecA ATPase Inhibitors. To be noted: 30 µM. It is filed as functional.
Assay [2] concerns the target T1, Ubiquitin-activating enzyme e1, putative (Leishmania donovani (strain BPK282A1)) (UniProt E9BSI1).
T1 sequence (whole entry): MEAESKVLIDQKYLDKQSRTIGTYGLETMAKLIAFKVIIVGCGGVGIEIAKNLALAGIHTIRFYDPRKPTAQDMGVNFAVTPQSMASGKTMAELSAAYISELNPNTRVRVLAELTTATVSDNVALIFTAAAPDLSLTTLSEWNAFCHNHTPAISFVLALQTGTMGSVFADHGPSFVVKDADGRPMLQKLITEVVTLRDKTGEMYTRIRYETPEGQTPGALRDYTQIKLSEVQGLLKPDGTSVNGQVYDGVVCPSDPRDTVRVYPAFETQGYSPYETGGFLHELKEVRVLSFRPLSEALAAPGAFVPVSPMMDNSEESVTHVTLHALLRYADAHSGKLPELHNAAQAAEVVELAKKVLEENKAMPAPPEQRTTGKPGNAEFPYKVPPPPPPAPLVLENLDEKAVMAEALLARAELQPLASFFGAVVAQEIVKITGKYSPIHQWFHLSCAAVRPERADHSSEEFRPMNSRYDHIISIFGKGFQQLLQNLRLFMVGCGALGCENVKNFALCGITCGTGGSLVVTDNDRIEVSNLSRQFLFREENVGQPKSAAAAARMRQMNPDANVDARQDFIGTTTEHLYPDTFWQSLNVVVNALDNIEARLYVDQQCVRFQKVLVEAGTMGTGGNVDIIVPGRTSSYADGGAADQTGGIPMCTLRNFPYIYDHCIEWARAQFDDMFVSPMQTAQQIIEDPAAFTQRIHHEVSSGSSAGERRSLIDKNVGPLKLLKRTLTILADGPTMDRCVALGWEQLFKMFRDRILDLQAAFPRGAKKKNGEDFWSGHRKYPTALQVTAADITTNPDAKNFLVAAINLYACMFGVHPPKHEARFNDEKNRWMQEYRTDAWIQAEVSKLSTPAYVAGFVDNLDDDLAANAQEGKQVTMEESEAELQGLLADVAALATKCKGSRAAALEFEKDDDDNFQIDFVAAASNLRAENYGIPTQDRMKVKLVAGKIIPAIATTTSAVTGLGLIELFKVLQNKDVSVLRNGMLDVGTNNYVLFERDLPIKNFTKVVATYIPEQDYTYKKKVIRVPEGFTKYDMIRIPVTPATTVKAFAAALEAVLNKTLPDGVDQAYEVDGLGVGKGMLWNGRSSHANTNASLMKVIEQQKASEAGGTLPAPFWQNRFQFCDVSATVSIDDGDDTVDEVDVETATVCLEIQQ
Description: Leishmania donovani Ubiquitin Activating Enzyme (LdE1). It is filed as functional. To be noted: 30 µM.

Assay [3] has as its target AMP-activated protein kinase, AMPK (Homo sapiens) (UniProt P54646+O43741+P54619+Q9UGJ0+Q9Y478+Q13131+Q9UGI9). Description: AMP-dependent Kinase enzyme assay. An in vitro enzyme assay that detects ADP turnover that is directly proportional to AMPK activity. This uses naive AMPK that is activated during the assay with MK-8722. The format is functional. The conditions noted are these: 30 µM.

Assay [4] addresses Sialic acid-binding Ig-like lectin 9 (Homo sapiens) (UniProt Q9Y336). The assay can be described thus: Hs-Siglec9 ALPHAscreen SOP 20170721. To be noted: 10 µM.
The subject of assay [5] is Trypanosoma cruzi. Description: Trypanosoma cruzi phosphomannomutase and mannose-1-phosphate guanylyltransferase assay. It is filed as functional. The conditions noted are these: 10 µM.
The target in assay [6] is T2, Arginase-2, mitochondrial (Homo sapiens) (UniProt P78540).
T2 sequence (whole entry): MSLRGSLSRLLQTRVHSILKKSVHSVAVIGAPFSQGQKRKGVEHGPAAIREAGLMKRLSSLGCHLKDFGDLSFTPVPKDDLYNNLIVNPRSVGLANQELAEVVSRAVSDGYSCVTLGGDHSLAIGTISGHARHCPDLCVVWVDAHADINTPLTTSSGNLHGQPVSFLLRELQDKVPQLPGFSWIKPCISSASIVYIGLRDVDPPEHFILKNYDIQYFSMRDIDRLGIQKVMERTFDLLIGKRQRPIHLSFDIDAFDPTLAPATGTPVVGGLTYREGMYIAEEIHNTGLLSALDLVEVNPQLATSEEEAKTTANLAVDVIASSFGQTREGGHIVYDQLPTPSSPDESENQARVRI
The assay can be described thus: in vitro enzyme assay to detect the production of urea directly proportional to the activity of Arginase II. Note: in the data most compounds retested in dose-response had high values. It is filed as functional. To be noted: 33.3 µM.

In assay [7] the target is T3, Proteasome subunit beta (Trypanosoma cruzi) (UniProt O96673).
T3 sequence (whole entry): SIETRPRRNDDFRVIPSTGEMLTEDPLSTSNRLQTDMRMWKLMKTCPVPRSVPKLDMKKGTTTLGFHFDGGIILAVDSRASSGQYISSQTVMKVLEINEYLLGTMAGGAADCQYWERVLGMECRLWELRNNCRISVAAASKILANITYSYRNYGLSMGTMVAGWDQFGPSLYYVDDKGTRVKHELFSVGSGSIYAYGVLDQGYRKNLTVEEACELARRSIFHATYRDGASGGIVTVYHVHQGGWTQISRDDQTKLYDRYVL
Description: Trypanosoma cruzi proteasome chymotrypsin-like activity (TcProtChymo) assay. Note: in the data most compounds retested in dose-response had high values. The format is functional. To be noted: 9.37 µM.

The species named for assay [8] is Homo sapiens. The assay can be described thus: To identify inhibition of the IFN signalling (Jak-Stat) pathway via expression of an eGFP reporter gene under the control of an IFN-stimulated response element (ISRE) containing MxA promoter. It is filed as functional. To be noted: 30 µM. A general note: Reporter assays use an easily measured gene product as a stand-in for the process of interest.

Assay [9] deals with T4, Tyrosyl-tRNA synthetase, putative (Trypanosoma cruzi (strain CL Brener)) (UniProt Q4DSP6).
T4 sequence (whole entry): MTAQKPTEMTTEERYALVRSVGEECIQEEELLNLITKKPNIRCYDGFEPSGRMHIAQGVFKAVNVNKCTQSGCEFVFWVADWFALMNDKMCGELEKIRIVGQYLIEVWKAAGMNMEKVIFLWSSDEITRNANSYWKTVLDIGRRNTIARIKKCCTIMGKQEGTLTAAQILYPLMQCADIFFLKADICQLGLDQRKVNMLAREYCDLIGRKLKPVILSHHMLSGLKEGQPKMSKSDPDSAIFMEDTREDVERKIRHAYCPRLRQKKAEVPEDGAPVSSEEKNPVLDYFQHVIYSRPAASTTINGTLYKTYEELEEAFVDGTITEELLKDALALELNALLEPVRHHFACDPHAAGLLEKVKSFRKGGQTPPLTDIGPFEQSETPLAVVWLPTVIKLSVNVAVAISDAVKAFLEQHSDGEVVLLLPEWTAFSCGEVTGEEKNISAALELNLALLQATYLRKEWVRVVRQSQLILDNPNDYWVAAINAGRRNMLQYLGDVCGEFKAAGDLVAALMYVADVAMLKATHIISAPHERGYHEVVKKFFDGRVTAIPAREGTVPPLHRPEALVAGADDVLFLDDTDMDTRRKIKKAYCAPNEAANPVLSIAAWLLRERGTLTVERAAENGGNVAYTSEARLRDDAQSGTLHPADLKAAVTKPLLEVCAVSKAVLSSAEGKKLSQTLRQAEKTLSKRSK
Description: Trypanosoma cruzi tyrosyl tRNA synthetase (TcYRS) _High Tyrosine SOP. Note: in the data most compounds retested in dose-response had high values. The format is functional. The conditions noted are these: 30 µM.

The target in assay [10] is T4, Tyrosyl-tRNA synthetase, putative (Trypanosoma cruzi (strain CL Brener)). The assay can be described thus: Trypanosoma cruzi tyrosyl tRNA synthetase (TcYRS) SOP. The conditions noted are these: 30 µM. The format is functional.
The target in assay [11] is Chromo domain-containing protein 1 (Saccharomyces cerevisiae (strain ATCC 204508 / S288c) (Baker's yeast)) (UniProt P32657). Description: ScCHD-1 Enzyme Inhibition Assay. Note: in the data most compounds retested in dose-response had high values. The format is functional. To be noted: 30 µM.
Chain of Chromo domain-containing protein 1 (Saccharomyces cerevisiae (strain ATCC 204508 / S288c) (Baker's yeast)) (P32657 whole entry, the tested form may be a part): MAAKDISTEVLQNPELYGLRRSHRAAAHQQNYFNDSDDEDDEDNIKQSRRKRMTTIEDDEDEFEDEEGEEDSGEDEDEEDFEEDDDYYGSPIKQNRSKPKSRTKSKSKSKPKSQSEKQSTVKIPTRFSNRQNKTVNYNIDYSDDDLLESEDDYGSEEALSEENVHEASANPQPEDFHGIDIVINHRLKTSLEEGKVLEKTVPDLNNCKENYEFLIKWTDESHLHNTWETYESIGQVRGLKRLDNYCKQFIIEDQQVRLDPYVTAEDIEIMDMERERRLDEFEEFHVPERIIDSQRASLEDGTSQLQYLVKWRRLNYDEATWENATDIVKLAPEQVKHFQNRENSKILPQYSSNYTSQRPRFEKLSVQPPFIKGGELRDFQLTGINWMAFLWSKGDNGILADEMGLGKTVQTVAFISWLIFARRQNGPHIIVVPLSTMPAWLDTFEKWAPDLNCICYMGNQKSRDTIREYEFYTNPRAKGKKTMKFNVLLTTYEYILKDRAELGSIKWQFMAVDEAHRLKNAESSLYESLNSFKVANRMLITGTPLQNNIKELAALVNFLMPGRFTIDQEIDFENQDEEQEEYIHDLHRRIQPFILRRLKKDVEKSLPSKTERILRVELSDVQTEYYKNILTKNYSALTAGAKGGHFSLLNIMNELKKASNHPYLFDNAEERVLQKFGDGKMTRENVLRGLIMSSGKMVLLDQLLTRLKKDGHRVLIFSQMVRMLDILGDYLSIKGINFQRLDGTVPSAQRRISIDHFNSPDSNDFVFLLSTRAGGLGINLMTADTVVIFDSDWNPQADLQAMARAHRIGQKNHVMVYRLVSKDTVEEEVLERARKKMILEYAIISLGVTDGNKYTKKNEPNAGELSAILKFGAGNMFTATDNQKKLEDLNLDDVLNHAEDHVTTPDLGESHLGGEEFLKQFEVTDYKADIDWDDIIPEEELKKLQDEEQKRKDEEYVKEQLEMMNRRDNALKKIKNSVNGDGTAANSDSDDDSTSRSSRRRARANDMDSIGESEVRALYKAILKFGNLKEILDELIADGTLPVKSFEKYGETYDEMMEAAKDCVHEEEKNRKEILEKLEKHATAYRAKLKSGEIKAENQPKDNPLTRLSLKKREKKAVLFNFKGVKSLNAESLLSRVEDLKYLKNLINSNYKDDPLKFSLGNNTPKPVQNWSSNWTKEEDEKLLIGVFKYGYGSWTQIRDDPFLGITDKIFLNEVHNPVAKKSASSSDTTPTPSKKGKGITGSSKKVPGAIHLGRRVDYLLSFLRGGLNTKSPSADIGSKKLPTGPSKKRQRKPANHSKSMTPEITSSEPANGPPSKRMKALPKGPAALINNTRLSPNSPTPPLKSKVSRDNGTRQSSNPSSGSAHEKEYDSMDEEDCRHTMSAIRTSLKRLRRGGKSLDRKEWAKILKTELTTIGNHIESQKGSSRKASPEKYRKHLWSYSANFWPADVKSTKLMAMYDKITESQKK

Chain of Sialic acid-binding Ig-like lectin 9 (Homo sapiens) (Q9Y336 whole entry): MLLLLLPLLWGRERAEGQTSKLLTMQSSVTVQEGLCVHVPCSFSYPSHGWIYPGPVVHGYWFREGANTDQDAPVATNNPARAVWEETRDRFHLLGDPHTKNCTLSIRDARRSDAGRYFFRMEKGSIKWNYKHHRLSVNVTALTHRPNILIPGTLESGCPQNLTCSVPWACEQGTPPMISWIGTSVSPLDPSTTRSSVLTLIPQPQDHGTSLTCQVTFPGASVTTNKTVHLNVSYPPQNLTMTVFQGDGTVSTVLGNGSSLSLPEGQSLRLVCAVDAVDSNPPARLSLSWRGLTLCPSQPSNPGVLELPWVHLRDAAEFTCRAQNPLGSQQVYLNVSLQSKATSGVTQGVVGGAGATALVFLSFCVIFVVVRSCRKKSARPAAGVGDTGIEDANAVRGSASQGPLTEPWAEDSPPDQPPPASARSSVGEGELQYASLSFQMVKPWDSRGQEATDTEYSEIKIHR
Chain of Protein translocase subunit SecA (Escherichia coli (strain K12)) (P10408 whole entry): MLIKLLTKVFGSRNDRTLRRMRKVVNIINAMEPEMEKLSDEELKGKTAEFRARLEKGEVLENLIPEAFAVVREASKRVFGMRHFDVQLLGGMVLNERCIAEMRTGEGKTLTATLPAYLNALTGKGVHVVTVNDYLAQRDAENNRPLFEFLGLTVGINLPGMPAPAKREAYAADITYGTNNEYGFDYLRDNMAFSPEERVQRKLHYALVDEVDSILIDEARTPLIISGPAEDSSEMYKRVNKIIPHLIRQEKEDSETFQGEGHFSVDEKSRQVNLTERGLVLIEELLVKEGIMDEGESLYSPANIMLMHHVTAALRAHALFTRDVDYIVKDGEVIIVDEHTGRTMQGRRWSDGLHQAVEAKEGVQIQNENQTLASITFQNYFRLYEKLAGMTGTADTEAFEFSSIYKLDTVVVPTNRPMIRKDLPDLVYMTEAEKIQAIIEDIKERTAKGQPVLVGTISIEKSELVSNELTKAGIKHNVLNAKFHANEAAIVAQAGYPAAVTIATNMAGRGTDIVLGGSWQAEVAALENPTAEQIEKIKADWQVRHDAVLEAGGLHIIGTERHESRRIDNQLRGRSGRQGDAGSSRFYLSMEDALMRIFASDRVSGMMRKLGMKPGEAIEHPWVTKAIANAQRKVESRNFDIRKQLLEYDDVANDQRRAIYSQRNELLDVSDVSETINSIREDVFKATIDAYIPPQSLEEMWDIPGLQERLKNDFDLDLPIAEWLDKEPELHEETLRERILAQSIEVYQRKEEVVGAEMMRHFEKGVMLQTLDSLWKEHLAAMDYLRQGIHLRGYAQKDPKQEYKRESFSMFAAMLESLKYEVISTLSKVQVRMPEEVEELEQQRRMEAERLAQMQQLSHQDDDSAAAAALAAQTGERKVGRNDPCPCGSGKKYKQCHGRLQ

Turning to `CCn1cc(NC(=O)NCC(O)CN2CCCCC2)cn1` (stereo not given), the Percent Effect is -2.01% in assay [1]; 5.2% in assay [2]; 2.67% in [3]; 12.4% in assay [4]; 1.27% in [5]; 4% in assay [6]. Further, the Percent Effect in assay [7] was 0.404%; in assay [8], 15.9%; in [9] it was 0%; in [10], 2.35%; in assay [11], -9.62%.

Take `CC(C)(C)NC(=O)CN1CCN(C(=O)Nc2ccc(F)cc2F)CC1`: the Percent Effect in assay [1] was -2.23%; in [2] it was 5.48%; in [3] it was 8.1%; in [4] it was -2.38%; in assay [5] it was -8.73%; in [6] it was -0.399%. For the same molecule, the Percent Effect in [7] was 6.76%; in assay [8], 10.3%; in assay [9] it was 3.12%; in [10], 6.17%; in assay [11], -2.48%.

In the case of `CC(C)c1nccn1C1CCCN(C(=O)c2cccc3c2OCO3)C1` (stereo not given), the Percent Effect in assay [1] is 1.99%; in assay [2], -46%; in assay [3] it was -3.6%; in assay [4], 9.39%; in [5], 2.55%; in assay [6], -5.61%. Further, the Percent Effect in [7] was 2.16%; in [8] it was 9.02%; in assay [9], 2.46%; in assay [10] it was 11.1%; in [11] it was -2.9%.

Consider `CCc1nc(CN2CCCC(N(C)Cc3cnc(C)s3)C2)no1` (stereo not given), for which the Percent Effect in assay [1] was -0.97%; in [2], -5.48%; in assay [3], -1.7%; in assay [4] it was 3.08%; in assay [5], 0.979%; in assay [6], 0.455%. Further, the Percent Effect in [7] is 18.8%; in assay [8], -15.8%; in assay [9], 2.15%; in assay [10], 0%; in assay [11], -0.829%.

For `COc1cccc(-n2c(C)cc(C(=O)O)c2C)c1`, the Percent Effect in assay [1] was -4.92%; in assay [2], 20.2%; in [3] it was -3.83%; in [4], -8.51%; in assay [5], -6.52%; in assay [6], 2.28%. Besides, the Percent Effect is 10.7% in assay [7]; 31.6% in assay [8]; -0.493% in assay [9]; 3.8% in assay [10]; -2.26% in assay [11].

With `COc1ccc(CCNC(=O)C2CCC(Cn3cnnn3)CC2)cc1` (stereo not given), the Percent Effect in assay [1] is -1.81%; in assay [2] it was 1.33%; in [3], 15.9%; in assay [4], 3.74%; in [5] it was -1.38%; in assay [6], -5.81%. Further, the Percent Effect in assay [7] is 5.18%; in assay [8], -2.49%; in [9], 5.29%; in assay [10], 2.56%; in assay [11], -1.04%.

Regarding `Cc1noc(C(C)N2CCN(CCC(=O)N3CCCCC3)CC2)n1` (stereo not given), the Percent Effect in [1] is -2.79%; in [2], 10.5%; in assay [3] it was -2.48%; in [4], 3.61%; in assay [5], 4.19%; in assay [6], -16.6%. Besides, the Percent Effect was 9.68% in assay [7]; 21.2% in assay [8]; 3.19% in assay [9]; 15.6% in assay [10]; -5.47% in [11].

On to `CC(C)c1nn(CC(=O)N2CCCCC2)c(=O)c2c1cnn2C(C)(C)C`, for which the Percent Effect in [1] is -2.78%; in assay [2], 11%; in [3], -3.21%; in assay [4], -1.33%; in assay [5], -4.31%; in [6] it was 0.455%. Also, the Percent Effect in [7] is 16.5%; in [8] it was 17.3%; in [9], 2.15%; in assay [10], 12.5%; in assay [11], -6.96%.

As to `O=C(CN1CCCCC1Cn1cccn1)NC1CCN(C2CC2)CC1` (stereo not given), the Percent Effect in [1] is -0.952%; in [2], 0%; in assay [3] it was -4.99%; in assay [4] it was 6.13%; in assay [5] it was -1.16%; in assay [6] it was -4.29%. Moreover, the Percent Effect in assay [7] is 13.3%; in assay [8], 1.18%; in assay [9] it was 0.529%; in [10], 2.44%; in assay [11], -1.27%.

Consider `CC(C)CN1CCC(c2nc3c([nH]2)CC(C)(C)CNC3=O)C1` (stereo not given), for which the Percent Effect in assay [1] was 3.37%; in assay [2], 8.11%; in assay [3], -3.98%; in assay [4] it was 5.96%; in assay [5], 3.67%; in assay [6], 16.2%. The Percent Effect in [7] is 10.5%; in assay [8], 19.8%; in assay [9], 5.82%; in assay [10], 19.5%; in assay [11], -2.21%.
